HT1080-NT tox = qHTS for induction of synthetic lethality in tumor cells producing 2HG: qHTS for the HT-1080-NT fibrosarcoma cell line | HT-1080-NT fibrosarcoma viability, CellTiter-Glo ATP luminescence, 48 h | Potency, µM (titrated, usually from 46.1 µM), for inactives: top-dose activity, negative = less viability, hits mostly cytotoxic | 1.6% of 360,000 active | AID 686970, 2013;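 also: NT is the 2HG producing partner of a matched IDH1 knockdown line; 0% = DMSO-treated cells and -100% = media-only wells without cells; nearly all actives have a fitted effect of over 55% in size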
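750 cells/well, RPMI + 5% FBS; 2 h settle, compound pin-transfer, 48 h at 37 degrees C. CellTiter-Glo 10 min RT, luminescence. Normalized to DMSO and media-only wells.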
HT1080 IDH1KD tx = qHTS for induction of synthetic lethality in tumor cells producing 2HG: qHTS for the HT-1080-IDH1KD cell line. AID 686971, 2013. 2% of 360,000 active. Potency, µM (doses to about 46.1 µM), inactives show at the highest dose activity, negative = toxicity, hits mostly cytotoxic. HT-1080 IDH1 knockdown viability, ATP luminescence, 48 h;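 also: 0% = DMSO wells and -100% = cell-free medium wells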
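HT-1080-IDH1KD cells (IDH1 knocked down), 750/well in RPMI with 5% FBS, treated with compound 48 h at 37 degrees C. Viability by CellTiter-Glo luminescence, normalised to DMSO and no-cell wells; concentration-response curves classed.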
KB-V1 MDR tox = qHTS assay for MDR1-selective chemotherapeutics: Primary screen using the drug-selected MDR subline cells KB-V1; KB-V1 MDR cells viability, CellTiter-Glo, 72 h; AID 1347076, 2019; Potency, µM (titrated, usually from 46.1 µM), most hits filed as cytotoxic; 3.4% of 400,000 active; also: % is scaled to controls: 0 for no effect and ±100 for the full control effect; nearly all actives have a fitted effect of over 60% in size
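Readout: CellTiter-Glo luminescence, 10 min after addition. Cells: KB-V1 MDR subline, 72 h at 37 degrees C with compound. Analysis: corrected, normalized data fitted to concentration-effect curves.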
KB-3-1 tox = qHTS assay for MDR1-selective chemotherapeutics: Primary screen using the parental adenocarcinoma cell KB-3-1; KB-3-1 viability, CellTiter-Glo ATP luminescence, 72 h; Potency, µM (series often up to 46.1 µM), usual class: cytotoxic; 1.4% of 400,000 active; AID 1347075, 2019; also: % is scaled to controls: 0 for no effect and ±100 for the full control effect; nearly all actives have a fitted effect of over 60% in size
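Viability of parental KB-3-1 cells, measured by CellTiter-Glo luminescence, followed a 72 h incubation at 37 °C with pinned compounds in phenol-red-free DMEM containing 10% FBS.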
SW480 rerep = A quantitative high throughput screen for small molecules that induce DNA re-replication in SW480 colon adenocarcinoma cells; SW480 DNA re-replication, Hoechst DNA content imaging, 48 h; 1.8% of 340,000 active; Potency, µM (doses to about 46.1 µM), for inactives: top-dose re-replication activation, usual class: activators; also: % of control where 0% means no effect; nearly all actives have a fitted effect of over 55% in size
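Hoechst fluorescence of nuclei (405 nm excitation, 500-530 nm emission) measured by plate-scanning imager after 48 hr compound exposure at 37 C; re-replication scored as increased number of nuclei with elevated intensity.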
MCF10A rereplic = A quantitative high throughput screen for small molecules that induce DNA re-replication in MCF 10a normal breast cells | MCF 10A DNA re-replication, Hoechst nuclear intensity, 48 h | Potency, µM (highest dose often 46.1 µM), inactives show at the highest dose activity, positive = re-replication, most hits filed as activators | 2.9% of 350,000 active | AID 624296, 2012; also: % of control where 0% means no effect; nearly all actives have a fitted effect of over 50% in size
Active calls of the source: *. Shown are actives, neighbours in structure and some others; about 8% of the full set was active somewhere. Calls follow the shape of the dose curve; as a rule, active = well fitted curve in the direction sought with a large enough effect; inconclusive = small, poorly fitted or top-dose-only effect, or another doubt; inactive = no such curve, though single readings can be large; an effect the other way counts as inactive or inconclusive. Potency is read from the fitted curve at half-maximal effect.

For CC(=O)NC(c1ccc(Cl)cc1)c1ccc2cccnc2c1O (stereo not drawn) the results were HT1080-NT tox inconclusive, HT1080 IDH1KD tx inconclusive, KB-V1 MDR tox inconclusive, KB-3-1 tox inactive, SW480 rerep 3% and MCF10A rereplic 13%.
Cn1nnnc1Sc1ncnc2scc(-c3ccc(Br)cc3)c12 was read as KB-V1 MDR tox inconclusive, KB-3-1 tox 12µM*, SW480 rerep inconclusive and MCF10A rereplic inconclusive.
`Cn1c(=O)[nH]c(=O)c2c1nc(Br)n2Cc1cccc(Br)c1` gave HT1080-NT tox 6.5µM*, HT1080 IDH1KD tx 4.6µM*, KB-V1 MDR tox inconclusive, KB-3-1 tox inconclusive, SW480 rerep inconclusive and MCF10A rereplic inconclusive.
Screening O=C(CCl)NC1CCCc2ccccc21 (stereo not drawn) returned HT1080-NT tox inconclusive, HT1080 IDH1KD tx inconclusive, KB-V1 MDR tox inconclusive, KB-3-1 tox inactive, SW480 rerep 8% and MCF10A rereplic 3%.
CCn1cc(C(c2ccccc2)C(C(C)=O)[N+](=O)[O-])c2ccccc21 (stereo not drawn) was read as HT1080-NT tox inconclusive, HT1080 IDH1KD tx -11%, KB-V1 MDR tox inconclusive, KB-3-1 tox inactive, SW480 rerep 2% and MCF10A rereplic inconclusive.
`COc1ccc(-c2nnc3c4ccccc4c(C)nn23)cc1` gave HT1080-NT tox inconclusive, HT1080 IDH1KD tx inconclusive, KB-V1 MDR tox 3.7µM*, KB-3-1 tox inactive, SW480 rerep -11% and MCF10A rereplic 7%.
Screening O=C(O)c1cccc(NC(CNS(=O)(=O)c2ccc(Cl)cc2)c2ccccc2)c1 (stereo not drawn) returned HT1080-NT tox 0%, HT1080 IDH1KD tx -19%, KB-V1 MDR tox inactive, KB-3-1 tox inactive, SW480 rerep 2% and MCF10A rereplic 13%.
Screening O=C(NCc1ccc2c(c1)OCO2)c1ccc(CS(=O)(=O)c2cccc(C(F)(F)F)c2)o1 returned HT1080-NT tox 3%, HT1080 IDH1KD tx 13%, KB-V1 MDR tox 18µM*, KB-3-1 tox inactive, SW480 rerep 0% and MCF10A rereplic 4%.
COc1ccc(-c2cc3nc(-c4ccccc4)cc(N4CCN(C(=O)c5ccsc5)CC4)n3n2)cc1 was read as HT1080-NT tox 0%, HT1080 IDH1KD tx -1%, KB-V1 MDR tox inactive and KB-3-1 tox inactive.
Screening CCCc1nnc(NC(=O)c2cc3ccccc3o2)s1 returned HT1080-NT tox 9%, HT1080 IDH1KD tx -10%, KB-V1 MDR tox inconclusive, KB-3-1 tox inactive, SW480 rerep 0.26µM* and MCF10A rereplic 8%.
`Cc1ccc(C(=O)NCCCn2ccnc2)cc1[N+](=O)[O-]` gave HT1080-NT tox -12%, HT1080 IDH1KD tx inconclusive, KB-V1 MDR tox inactive, KB-3-1 tox inactive, SW480 rerep -4% and MCF10A rereplic 1%.
Screening Cc1ccccc1NCc1ccc(O)c2ncccc12 returned HT1080-NT tox 3.2µM*, HT1080 IDH1KD tx 0.71µM*, KB-V1 MDR tox inconclusive, KB-3-1 tox inactive, SW480 rerep 3% and MCF10A rereplic inconclusive.
COC(=O)c1ccccc1S(=O)(=O)N(Cc1cc2ccc(OC)cc2[nH]c1=O)CC1CCCO1 (stereo not drawn) was read as HT1080-NT tox -2%, HT1080 IDH1KD tx -3%, KB-V1 MDR tox 15µM*, KB-3-1 tox inactive, SW480 rerep 7% and MCF10A rereplic 6%.
For COC(=O)CSc1nc(C)cc(C)c1C#N the results were HT1080-NT tox 16%, HT1080 IDH1KD tx 1%, KB-V1 MDR tox inconclusive, KB-3-1 tox inconclusive, SW480 rerep 4% and MCF10A rereplic 15%.
